These results are taken from PubChem BioAssay (NCI).

The panel holds about 83,000 compounds, 20% with a hit somewhere; the sample as a whole holds those more often.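 Testing used 96-well plates and a 48-hour single-concentration exposure. Example: -40 means 40% of the starting cells died.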 Values without a mark were called inactive. Calls of active or inactive are those of the source. The calls were made as follows: active = growth percent below 10; inactive = the rest.

Among the test systems are NCI-H23 lung; NCI-H226 lung; NCI-H322M lung; NCI-H460 lung; NCI-H522 lung; A549/ATCC NSCLC; 786-0 renal; COLO 205 colon; DU-145 prostate; K-562 leukemia; MALME-3M melanoma; MDA-MB-231 breast; RXF 393 renal; SF-268 CNS; SF-295 CNS; SF-539 CNS; UACC-257 melanoma; M14 melanoma; HCT-15 colon; HOP-62 NSCLC.
Common to all, as to assay: NCI-60 one-dose screen, 48 h (100 = growth as untreated, 0 = no growth, -100 = all killed)
Conditions in all cases: 10 µM

In the case of `O=C(O)CC(Cl)C(Cl)CC(=O)O` (stereo not given), the growth with NCI-H23 lung is 102%; in the test with NCI-H226 lung it was 119%; with NCI-H322M lung, 93.1%; in the test with NCI-H460 lung it was 101%; with NCI-H522 lung, 86.3%; with A549/ATCC NSCLC, 94.6%. The growth in the test on 786-0 renal is 101%; in the test on COLO 205 colon, 112%; with DU-145 prostate it was 106%; with K-562 leukemia it was 103%; in the test with MALME-3M melanoma it was 90.7%; in the test on MDA-MB-231 breast, 117%. Besides, the growth in the test with RXF 393 renal was 127%; in the test with SF-268 CNS, 105%; in the test on SF-295 CNS it was 92.7%; in the test on SF-539 CNS, 99.3%; in the test on UACC-257 melanoma it was 92.2%; with M14 melanoma it was 102%. Further, the growth in the test on HCT-15 colon was 99.2%.

For `COc1ccc(NC(=O)CSc2nc3ccccc3c(=O)n2CCc2ccccc2)cc1`, the growth is 92.2% with NCI-H23 lung; 93.9% in the test on NCI-H226 lung; 81.5% with NCI-H322M lung; 75.5% in the test on NCI-H460 lung; 105% in the test on NCI-H522 lung; 75.1% in the test with A549/ATCC NSCLC. Also, the growth was 95.3% with 786-0 renal; 95.5% in the test on COLO 205 colon; 101% in the test on DU-145 prostate; 60.3% with MALME-3M melanoma; 61.5% with MDA-MB-231 breast; 53.7% in the test with SF-268 CNS. The growth was 91.5% in the test with SF-295 CNS; 79.5% in the test with SF-539 CNS; 87.9% in the test with UACC-257 melanoma; 75.3% in the test with M14 melanoma; 92.1% in the test with HCT-15 colon.

As for `CCN(CC)CCNC(=O)c1ccc(NC(C)=O)cc1`, the growth is 94.5% in the test with NCI-H23 lung; 110% with NCI-H226 lung; 105% with NCI-H322M lung; 113% with NCI-H460 lung; 111% in the test with NCI-H522 lung; 98.5% in the test with A549/ATCC NSCLC. In addition, the growth was 108% with 786-0 renal; 112% in the test with COLO 205 colon; 119% in the test on DU-145 prostate; 99.2% with K-562 leukemia; 103% with MALME-3M melanoma; 91.8% with MDA-MB-231 breast. The growth in the test with RXF 393 renal was 109%; in the test with SF-268 CNS, 109%; with SF-295 CNS, 104%; in the test on SF-539 CNS it was 107%; in the test on UACC-257 melanoma, 117%; in the test with M14 melanoma it was 109%. Besides, the growth in the test on HCT-15 colon was 101%.

As for `Cc1cc(C)c2c(n1)sc1c(Nc3ccc(Cl)cc3)ncnc12`, the growth is 4.49% (active) with NCI-H23 lung; 1.79% (active) in the test on NCI-H226 lung; 32% in the test with NCI-H322M lung; 5.8% (active) with NCI-H460 lung; 16.1% with NCI-H522 lung; 18.2% in the test with A549/ATCC NSCLC. For the same compound, the growth was -3.32% (active) with 786-0 renal; 10.6% with COLO 205 colon; 6.73% (active) in the test with DU-145 prostate; 46.2% in the test on K-562 leukemia; 32.1% in the test on MDA-MB-231 breast; 1.12% (active) in the test on RXF 393 renal. For the same compound, the growth was 0.138% (active) in the test on SF-268 CNS; 10.6% in the test on SF-295 CNS; -49.5% (active) in the test on SF-539 CNS; 20.3% in the test on UACC-257 melanoma; -48.3% (active) in the test on M14 melanoma; 31% in the test on HCT-15 colon.

As for `N=C(N)c1ccc(-c2ccc(-c3cccs3)s2)cc1`, the growth with NCI-H23 lung is 83.8%; in the test on NCI-H226 lung, 82.3%; with NCI-H322M lung it was 2.2% (active); in the test with HOP-62 NSCLC, 86.6%; with NCI-H460 lung it was -72.4% (active); with NCI-H522 lung, 76.4%. The growth in the test with A549/ATCC NSCLC was -44.8% (active); with COLO 205 colon, -96.6% (active); with DU-145 prostate it was 0.967% (active); with K-562 leukemia it was -56% (active); in the test on MALME-3M melanoma, -80.1% (active); with MDA-MB-231 breast, 75.8%. In addition, the growth was 75.8% with RXF 393 renal; 101% with SF-268 CNS; 16.4% with SF-295 CNS; 89.5% in the test on SF-539 CNS; 34.6% in the test with UACC-257 melanoma; 30.3% with M14 melanoma. The growth with HCT-15 colon was 0.674% (active).

Take `O=C1NC(=O)c2ncccc21`: the growth is 101% with NCI-H23 lung; 96.3% in the test with NCI-H226 lung; 106% with NCI-H322M lung; 111% in the test on NCI-H460 lung; 171% with NCI-H522 lung; 98.8% in the test with A549/ATCC NSCLC. The growth is 102% in the test with 786-0 renal; 114% in the test with COLO 205 colon; 113% with DU-145 prostate; 107% with K-562 leukemia; 114% in the test on MALME-3M melanoma; 116% with MDA-MB-231 breast. Moreover, the growth was 103% in the test with SF-268 CNS; 89.7% in the test with SF-295 CNS; 101% with SF-539 CNS; 102% with UACC-257 melanoma; 99.9% in the test on M14 melanoma; 101% with HCT-15 colon.

As to `Cc1cc2ccccc2nc1-c1ccccc1F`, the growth is 109% with NCI-H23 lung; 98.9% with NCI-H226 lung; 128% with NCI-H322M lung; 107% in the test on NCI-H460 lung; 122% in the test with NCI-H522 lung; 92.4% in the test with A549/ATCC NSCLC. Further, the growth in the test on 786-0 renal was 95.1%; in the test on COLO 205 colon, 110%; with DU-145 prostate it was 116%; in the test with K-562 leukemia, 110%; with MDA-MB-231 breast, 112%; in the test with RXF 393 renal it was 99%. Besides, the growth is 101% in the test on SF-268 CNS; 107% in the test with SF-295 CNS; 107% in the test with SF-539 CNS; 89.6% in the test on UACC-257 melanoma; 108% in the test on M14 melanoma; 101% in the test with HCT-15 colon.

Regarding `Nc1c(C(=O)Nc2ccccc2)sc2nc3c(cc12)C(O)CCC3` (stereo not given), the growth in the test with NCI-H23 lung was 37.1%; in the test on NCI-H226 lung, 74%; in the test on NCI-H322M lung it was 46.1%; in the test on NCI-H460 lung, 11.8%; with NCI-H522 lung, 7.09% (active); in the test on A549/ATCC NSCLC it was 29.3%. Further, the growth with 786-0 renal is 57.6%; in the test with COLO 205 colon, -8.22% (active); in the test with DU-145 prostate, 5.47% (active); in the test with K-562 leukemia it was 11.1%; in the test on MALME-3M melanoma it was 87.4%; in the test with MDA-MB-231 breast it was 32.8%. For the same compound, the growth with RXF 393 renal is -6.4% (active); in the test with SF-268 CNS, 46.4%; with SF-295 CNS, 8.61% (active); with SF-539 CNS, -5.31% (active); in the test with UACC-257 melanoma, 71.1%; with HCT-15 colon, 23.5%.

For `c1ccc([I+]c2ccccc2)cc1`, the growth in the test on NCI-H23 lung was 55.6%; with NCI-H226 lung, 65.5%; in the test on NCI-H322M lung, 72.8%; with NCI-H460 lung, 86.5%; in the test with NCI-H522 lung, 64.7%; in the test with A549/ATCC NSCLC, 48.7%. The growth with 786-0 renal was 61%; with COLO 205 colon, 55%; in the test with DU-145 prostate, 90%; in the test on K-562 leukemia, 42.2%; in the test with MALME-3M melanoma, 50.5%; in the test on MDA-MB-231 breast, 87.6%. The growth in the test on RXF 393 renal is 60.4%; in the test on SF-268 CNS, 55.7%; in the test with SF-295 CNS it was 81%; with SF-539 CNS it was 68.9%; in the test with UACC-257 melanoma, 78.6%; with M14 melanoma it was 72.5%. In addition, in the test on HCT-15 colon, the growth is 89.4%.
